Experiments:
Test in all cases: DAPPL (digital affinity profiling via proximity ligation, sequencing); 10 mM Tris-HCl pH 7.5, 50 mM NaCl, 1 mM DTT, 4% glycerol, room temperature, 30 min; GST-TFs on glutathione beads, 16-mer random dsDNA library, 0.1% formaldehyde crosslink after washing; high values mean tight binding
Conditions in all cases: protein: recombinant; tags: N-terminal GST; dsDNA, one strand shown
[1] = target: T1, ERF (Homo sapiens, UniProt P50548 1-548)
T1 sequence: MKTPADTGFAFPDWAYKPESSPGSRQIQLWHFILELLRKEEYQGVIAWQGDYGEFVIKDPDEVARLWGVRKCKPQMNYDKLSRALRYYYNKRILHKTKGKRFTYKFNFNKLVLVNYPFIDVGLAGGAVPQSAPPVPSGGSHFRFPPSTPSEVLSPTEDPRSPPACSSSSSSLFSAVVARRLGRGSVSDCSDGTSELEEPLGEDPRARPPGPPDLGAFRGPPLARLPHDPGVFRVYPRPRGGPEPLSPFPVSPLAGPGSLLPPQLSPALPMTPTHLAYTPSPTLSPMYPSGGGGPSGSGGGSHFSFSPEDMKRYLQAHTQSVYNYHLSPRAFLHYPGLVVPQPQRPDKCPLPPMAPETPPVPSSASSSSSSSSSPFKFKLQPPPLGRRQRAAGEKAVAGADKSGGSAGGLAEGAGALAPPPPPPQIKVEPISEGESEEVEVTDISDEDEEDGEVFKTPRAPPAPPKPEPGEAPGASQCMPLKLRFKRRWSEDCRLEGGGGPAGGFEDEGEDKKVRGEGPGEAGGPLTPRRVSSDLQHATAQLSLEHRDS
Method in brief: (§1)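 Binding signal is defined as a hexamer's read frequency for one factor over its frequency for the tag-only sample. To obtain reads, GST-fused human transcription factors were expressed in yeast, captured on glutathione beads, barcoded with DNA and pooled with that sample. Pools met 200 nmole of a 16-mer random double-stranded DNA library in Tris/NaCl/DTT/glycerol buffer for 30 min at room temperature before washing, 0.1% formaldehyde crosslinking, proximity ligation (BsaI/T4 ligase, 1 h, 37 °C), PCR and Illumina NextSeq500 sequencing.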

[2] = target: T2, ETV3L (Homo sapiens, UniProt Q6ZN32 1-361)
T2 sequence: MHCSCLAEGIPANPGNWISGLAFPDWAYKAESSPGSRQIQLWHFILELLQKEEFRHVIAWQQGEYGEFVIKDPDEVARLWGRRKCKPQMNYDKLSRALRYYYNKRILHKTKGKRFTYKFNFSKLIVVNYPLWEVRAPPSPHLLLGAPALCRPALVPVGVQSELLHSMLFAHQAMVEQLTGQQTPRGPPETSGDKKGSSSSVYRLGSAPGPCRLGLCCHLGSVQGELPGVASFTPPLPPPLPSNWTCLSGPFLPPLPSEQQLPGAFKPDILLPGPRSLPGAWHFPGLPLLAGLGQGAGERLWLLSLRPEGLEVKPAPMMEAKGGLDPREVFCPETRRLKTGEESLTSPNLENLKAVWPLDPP
Method in brief: as §1

[3] = target: T3, ETS2 (Homo sapiens, UniProt P15036 1-469)
T3 sequence: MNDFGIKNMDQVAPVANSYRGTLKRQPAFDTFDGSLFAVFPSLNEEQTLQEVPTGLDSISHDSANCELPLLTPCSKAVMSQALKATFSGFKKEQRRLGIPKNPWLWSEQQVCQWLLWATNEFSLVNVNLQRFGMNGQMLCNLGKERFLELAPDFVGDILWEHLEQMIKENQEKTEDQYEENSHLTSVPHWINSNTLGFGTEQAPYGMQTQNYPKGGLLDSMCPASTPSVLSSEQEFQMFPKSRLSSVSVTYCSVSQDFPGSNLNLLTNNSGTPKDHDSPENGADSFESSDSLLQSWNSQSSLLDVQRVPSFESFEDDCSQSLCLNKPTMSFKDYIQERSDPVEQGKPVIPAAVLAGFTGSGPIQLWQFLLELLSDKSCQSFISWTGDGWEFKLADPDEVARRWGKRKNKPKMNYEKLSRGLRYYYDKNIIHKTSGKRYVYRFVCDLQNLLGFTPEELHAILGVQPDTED
Method in brief: as §1

[4] = target: T4, SPDEF (Homo sapiens, UniProt O95238 1-335)
T4 sequence: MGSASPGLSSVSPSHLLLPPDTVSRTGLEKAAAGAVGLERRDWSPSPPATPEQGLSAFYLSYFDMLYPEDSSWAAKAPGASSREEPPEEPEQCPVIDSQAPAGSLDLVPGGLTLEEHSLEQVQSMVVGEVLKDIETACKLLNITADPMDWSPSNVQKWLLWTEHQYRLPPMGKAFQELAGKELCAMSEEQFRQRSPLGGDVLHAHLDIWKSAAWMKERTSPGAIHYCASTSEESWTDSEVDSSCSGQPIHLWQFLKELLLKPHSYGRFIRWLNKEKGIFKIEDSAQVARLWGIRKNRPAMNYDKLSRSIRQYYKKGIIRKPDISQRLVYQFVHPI
Method in brief: as §1

[5] = target: T5, ETV7 (Homo sapiens, UniProt Q9Y603 1-341)
T5 sequence: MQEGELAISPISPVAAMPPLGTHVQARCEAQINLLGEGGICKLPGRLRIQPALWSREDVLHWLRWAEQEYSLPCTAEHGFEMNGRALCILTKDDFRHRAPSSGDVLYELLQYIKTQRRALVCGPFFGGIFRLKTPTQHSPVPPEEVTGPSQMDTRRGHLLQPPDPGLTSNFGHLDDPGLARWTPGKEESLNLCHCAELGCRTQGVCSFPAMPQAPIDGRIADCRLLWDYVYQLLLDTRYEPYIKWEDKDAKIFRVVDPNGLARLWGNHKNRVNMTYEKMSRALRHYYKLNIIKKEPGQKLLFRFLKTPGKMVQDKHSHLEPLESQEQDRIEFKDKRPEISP
Method in brief: as §1

[6] = target: T6, ELF5 (Homo sapiens, UniProt Q9UKW6-2 1-255)
T6 sequence: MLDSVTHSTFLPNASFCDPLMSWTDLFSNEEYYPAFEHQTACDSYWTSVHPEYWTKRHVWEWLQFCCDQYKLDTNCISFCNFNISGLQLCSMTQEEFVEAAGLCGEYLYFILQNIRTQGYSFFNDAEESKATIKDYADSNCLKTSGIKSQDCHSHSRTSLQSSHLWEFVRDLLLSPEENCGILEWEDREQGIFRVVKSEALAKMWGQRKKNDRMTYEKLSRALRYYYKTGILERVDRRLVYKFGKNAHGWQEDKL
Method in brief: as §1

[7] = target: T7, ETV3 (Homo sapiens, UniProt P41162-2 1-143)
T7 sequence: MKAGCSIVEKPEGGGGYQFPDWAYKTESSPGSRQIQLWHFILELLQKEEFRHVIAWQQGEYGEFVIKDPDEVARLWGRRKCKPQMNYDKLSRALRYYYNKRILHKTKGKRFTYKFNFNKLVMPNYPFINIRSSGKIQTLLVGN
Method in brief: as §1

[8] = target: ETV6 (Homo sapiens, UniProt P41212 1-452)
ETV6, sequence (P41212 whole entry): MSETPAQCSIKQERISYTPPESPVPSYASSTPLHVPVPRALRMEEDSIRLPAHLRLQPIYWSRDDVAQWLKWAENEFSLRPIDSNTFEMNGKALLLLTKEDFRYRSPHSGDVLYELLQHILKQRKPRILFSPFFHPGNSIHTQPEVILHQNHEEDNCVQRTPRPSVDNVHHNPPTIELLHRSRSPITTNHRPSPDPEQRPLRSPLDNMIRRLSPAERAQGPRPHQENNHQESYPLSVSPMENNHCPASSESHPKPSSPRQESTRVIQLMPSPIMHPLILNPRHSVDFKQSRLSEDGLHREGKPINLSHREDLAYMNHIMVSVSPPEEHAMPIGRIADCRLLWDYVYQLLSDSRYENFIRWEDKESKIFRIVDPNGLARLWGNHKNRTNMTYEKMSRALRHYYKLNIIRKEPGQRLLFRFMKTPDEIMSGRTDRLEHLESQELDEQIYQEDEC
Method in brief: as §1

Row | Sequence | binding signal [1] | binding signal [2] | binding signal [3] | binding signal [4] | binding signal [5] | binding signal [6] | binding signal [7] | binding signal [8]
1 | GCTGAT | 1.07 fold enrichment (6-mer frequency, TF over GST control) | 1.18 fold enrichment (6-mer frequency, TF over GST control) | 1.12 fold enrichment (6-mer frequency, TF over GST control) | 1.07 fold enrichment (6-mer frequency, TF over GST control) | 1.27 fold enrichment (6-mer frequency, TF over GST control) | 1.03 fold enrichment (6-mer frequency, TF over GST control) | 1.2 fold enrichment (6-mer frequency, TF over GST control) | –
2 | CCTTCT | 1.5 fold enrichment (6-mer frequency, TF over GST control) | 1.62 fold enrichment (6-mer frequency, TF over GST control) | 1.53 fold enrichment (6-mer frequency, TF over GST control) | 1.84 fold enrichment (6-mer frequency, TF over GST control) | 1.45 fold enrichment (6-mer frequency, TF over GST control) | 1.86 fold enrichment (6-mer frequency, TF over GST control) | 1.44 fold enrichment (6-mer frequency, TF over GST control) | 1.58 fold enrichment (6-mer frequency, TF over GST control)
3 | CCGATA | 1.13 fold enrichment (6-mer frequency, TF over GST control) | 1.05 fold enrichment (6-mer frequency, TF over GST control) | 1.16 fold enrichment (6-mer frequency, TF over GST control) | 1.05 fold enrichment (6-mer frequency, TF over GST control) | 1.06 fold enrichment (6-mer frequency, TF over GST control) | 1.1 fold enrichment (6-mer frequency, TF over GST control) | 1.14 fold enrichment (6-mer frequency, TF over GST control) | 1.12 fold enrichment (6-mer frequency, TF over GST control)
4 | CTGTAC | 1.18 fold enrichment (6-mer frequency, TF over GST control) | 1.35 fold enrichment (6-mer frequency, TF over GST control) | 1.33 fold enrichment (6-mer frequency, TF over GST control) | 1.57 fold enrichment (6-mer frequency, TF over GST control) | 1.22 fold enrichment (6-mer frequency, TF over GST control) | 1.36 fold enrichment (6-mer frequency, TF over GST control) | 1.31 fold enrichment (6-mer frequency, TF over GST control) | 1.3 fold enrichment (6-mer frequency, TF over GST control)
5 | TCCCCC | 1.45 fold enrichment (6-mer frequency, TF over GST control) | 1.43 fold enrichment (6-mer frequency, TF over GST control) | 1.42 fold enrichment (6-mer frequency, TF over GST control) | 1.35 fold enrichment (6-mer frequency, TF over GST control) | 1.52 fold enrichment (6-mer frequency, TF over GST control) | 1.7 fold enrichment (6-mer frequency, TF over GST control) | 1.51 fold enrichment (6-mer frequency, TF over GST control) | 1.56 fold enrichment (6-mer frequency, TF over GST control)
6 | TCTTTA | 1.1 fold enrichment (6-mer frequency, TF over GST control) | 1.4 fold enrichment (6-mer frequency, TF over GST control) | 1.2 fold enrichment (6-mer frequency, TF over GST control) | 1.2 fold enrichment (6-mer frequency, TF over GST control) | 1.25 fold enrichment (6-mer frequency, TF over GST control) | 1.19 fold enrichment (6-mer frequency, TF over GST control) | 1.25 fold enrichment (6-mer frequency, TF over GST control) | 1.22 fold enrichment (6-mer frequency, TF over GST control)
7 | TTCGCC | 1.14 fold enrichment (6-mer frequency, TF over GST control) | 1.27 fold enrichment (6-mer frequency, TF over GST control) | 1.12 fold enrichment (6-mer frequency, TF over GST control) | 1.1 fold enrichment (6-mer frequency, TF over GST control) | 1.18 fold enrichment (6-mer frequency, TF over GST control) | 1.04 fold enrichment (6-mer frequency, TF over GST control) | 1.08 fold enrichment (6-mer frequency, TF over GST control) | 1.16 fold enrichment (6-mer frequency, TF over GST control)
8 | CCCTAT | 1.22 fold enrichment (6-mer frequency, TF over GST control) | 1.44 fold enrichment (6-mer frequency, TF over GST control) | 1.34 fold enrichment (6-mer frequency, TF over GST control) | 1.31 fold enrichment (6-mer frequency, TF over GST control) | 1.3 fold enrichment (6-mer frequency, TF over GST control) | 1.43 fold enrichment (6-mer frequency, TF over GST control) | 1.34 fold enrichment (6-mer frequency, TF over GST control) | 1.28 fold enrichment (6-mer frequency, TF over GST control)
9 | TGGCTA | 1.33 fold enrichment (6-mer frequency, TF over GST control) | 1.21 fold enrichment (6-mer frequency, TF over GST control) | 1.16 fold enrichment (6-mer frequency, TF over GST control) | 1.28 fold enrichment (6-mer frequency, TF over GST control) | 1.29 fold enrichment (6-mer frequency, TF over GST control) | 1.14 fold enrichment (6-mer frequency, TF over GST control) | 1.18 fold enrichment (6-mer frequency, TF over GST control) | 1.28 fold enrichment (6-mer frequency, TF over GST control)
10 | TACTGT | 1.2 fold enrichment (6-mer frequency, TF over GST control) | 1.15 fold enrichment (6-mer frequency, TF over GST control) | 1.16 fold enrichment (6-mer frequency, TF over GST control) | 1.11 fold enrichment (6-mer frequency, TF over GST control) | 1.04 fold enrichment (6-mer frequency, TF over GST control) | 1.14 fold enrichment (6-mer frequency, TF over GST control) | 1.13 fold enrichment (6-mer frequency, TF over GST control) | 1.1 fold enrichment (6-mer frequency, TF over GST control)
11 | TCACAC | 1.26 fold enrichment (6-mer frequency, TF over GST control) | 1.32 fold enrichment (6-mer frequency, TF over GST control) | 1.33 fold enrichment (6-mer frequency, TF over GST control) | 1.16 fold enrichment (6-mer frequency, TF over GST control) | 1.27 fold enrichment (6-mer frequency, TF over GST control) | 1.26 fold enrichment (6-mer frequency, TF over GST control) | 1.27 fold enrichment (6-mer frequency, TF over GST control) | 1.33 fold enrichment (6-mer frequency, TF over GST control)
12 | ACGCTA | 1.2 fold enrichment (6-mer frequency, TF over GST control) | 1.12 fold enrichment (6-mer frequency, TF over GST control) | 1.01 fold enrichment (6-mer frequency, TF over GST control) | 1.15 fold enrichment (6-mer frequency, TF over GST control) | 1.17 fold enrichment (6-mer frequency, TF over GST control) | 1.12 fold enrichment (6-mer frequency, TF over GST control) | 1.21 fold enrichment (6-mer frequency, TF over GST control) | 1.08 fold enrichment (6-mer frequency, TF over GST control)
13 | CATCTA | 1.19 fold enrichment (6-mer frequency, TF over GST control) | 1.16 fold enrichment (6-mer frequency, TF over GST control) | 1.13 fold enrichment (6-mer frequency, TF over GST control) | 1.07 fold enrichment (6-mer frequency, TF over GST control) | 1.21 fold enrichment (6-mer frequency, TF over GST control) | 1.17 fold enrichment (6-mer frequency, TF over GST control) | 1.05 fold enrichment (6-mer frequency, TF over GST control) | 1.15 fold enrichment (6-mer frequency, TF over GST control)
14 | AAGTAT | 1.38 fold enrichment (6-mer frequency, TF over GST control) | 1.47 fold enrichment (6-mer frequency, TF over GST control) | 1.46 fold enrichment (6-mer frequency, TF over GST control) | 1.31 fold enrichment (6-mer frequency, TF over GST control) | 1.5 fold enrichment (6-mer frequency, TF over GST control) | 1.56 fold enrichment (6-mer frequency, TF over GST control) | 1.46 fold enrichment (6-mer frequency, TF over GST control) | 1.58 fold enrichment (6-mer frequency, TF over GST control)
15 | CTAACT | 1.32 fold enrichment (6-mer frequency, TF over GST control) | 1.19 fold enrichment (6-mer frequency, TF over GST control) | 1.35 fold enrichment (6-mer frequency, TF over GST control) | 1.24 fold enrichment (6-mer frequency, TF over GST control) | 1.29 fold enrichment (6-mer frequency, TF over GST control) | 1.21 fold enrichment (6-mer frequency, TF over GST control) | 1.24 fold enrichment (6-mer frequency, TF over GST control) | 1.29 fold enrichment (6-mer frequency, TF over GST control)

— paper PMC7862700, “An all-to-all approach to the identification of sequence-specific readers for epigenetic DNA modifications on cytosine”
